Measurements published in PubChem BioAssay AID431 (Sanford-Burnham Center for Chemical Genomics, 2006).
Among all 63,000 compounds or so, about 1,100 (1.7%) were called active. Many of the other results were omitted from the sample, so actives are more common in it than they were. Results with a measured potency or affinity are listed apart. Unmarked numbers belong to inactive results.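 Rule for the calls: active = compounds whose percent cytotoxicity in the single-dose primary screen, scaled between solvent and toxic-drug controls, exceeds 50; inactive = the rest.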

Experiment: viability loss of HPDE-C7K cells – cell-based, fluorescence, HTS, primary screen (AID 431);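 note: 0% = DMSO solvent wells and 100% = doxorubicin-treated wells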
Details: HPDE-C7K KRASV12 cells, Alamar Blue viability, 48 h; at 10 µM; active compounds read high

Row | SMILES | cytotoxicity
1 | COC(=O)CCC(=O)Oc1ccc(OC(=O)CCC(=O)OC)cc1 | 18.3%
2 | COc1ccc(OC)c(NC(=O)CSc2nnc(Cn3c(=O)sc4ccccc43)n2C)c1 | 4.6%
3 | CCOC(=O)c1c(N)sc2c(O)c(Br)ccc12 | 13.7%
4 | O=C(c1cccs1)N1CCC(c2nc3c(nnn3Cc3ccccc3)c(=O)[nH]2)CC1 | -36%
5 | CCOc1ccc(-c2nnc(-c3ccco3)o2)cc1OCC | 1.7%
6 | COc1ccc(CCNC(=O)CCS(=O)(=O)c2cccc3nsnc23)cc1OC | -2.7%
7 | CCOC(=O)C1CCCN(C(=O)c2cccs2)C1 (stereo not given) | 2.4%
8 | Cc1nc2cc(-c3cccc(F)c3)nn2c(C)c1CCC(=O)N1CCN(c2ccccn2)CC1 | -4.7%
9 | CC1CCN(CC(O)COc2ccc(F)cc2)CC1 (stereo not given) | -1.9%
10 | COc1ccc(N2CCN(Cc3cc(=O)oc4ccc(Cl)cc34)CC2)cc1 | -1.6%
11 | Clc1ccc(OCCn2ccnc2)c(Cl)c1 | -10.5%
12 | Cc1ccc2occ(CN3CCN(c4ccccc4)CC3)c(=O)c2c1 | -18.2%
13 | COCCSc1nnc(NC(=O)CSCc2ccccc2)s1 | 16.5%
14 | CCN(CC)C(=O)Oc1ccc2c(=O)c(-c3ccc(OC)cc3)coc2c1 | -3.7%
15 | Clc1ccc(-c2ccc(-c3nn4c(-c5ccco5)nnc4s3)o2)cc1 | -10%
16 | CCc1nnc(NC(=O)c2cccc(C(=O)Nc3nnc(CC)s3)n2)s1 | 53.1% (active)
17 | O=C(CSc1nc(O)cc(=O)n1-c1ccccc1)NCc1ccccc1 | -1%
18 | CCS(=O)(=O)CCSc1nc2ccccc2s1 | -6%
19 | O=C(O)c1[nH]c2ccc(Cl)cc2c1CC(=O)N1CCN(C(=O)c2ccco2)CC1 | 3.2%
20 | COc1ccccc1N1CCN(c2nc(N)c(C#N)c(CC#N)c2C#N)CC1 | -4.3%
21 | COc1ccccc1NC(=O)c1ccc(Cl)c(S(=O)(=O)N2CCOCC2)c1 | -3.3%
22 | CCOC(=O)Cn1c(-c2nonc2NC(=O)c2ccccc2F)nc2ccccc21 | 41%
23 | COc1cccc(NC(=O)N2CCC(C(=O)Nc3ccc(C)cc3C)CC2)c1 | -5.2%
24 | COCc1[nH]nc2c1C1(C(=O)Nc3ccc(F)cc31)C(C#N)=C(N)O2 (stereo not given) | -38.8%
25 | CCCC(=O)CN1C(=O)C2(OCCO2)c2ccccc21 | -6.1%

Row | SMILES | cytotoxicity
26 | CC(C)c1ccc(S(=O)(=O)N2CCN(CC(=O)Nc3ccc4c(c3)OCO4)CC2)cc1 | 2.2%
27 | O=C1c2ccccc2-c2onc3ccc(NCc4ccco4)c1c23 | 51.6% (active)
28 | Cc1cc(C)c2c(=O)n(CC(=O)NCCCN3CCOCC3)sc2n1 | 20.5%
29 | COc1ccc(C(=O)CSc2nnc(-c3ccccn3)n2Cc2ccco2)cc1 | 5%
30 | CCCCCCc1cc2cc(C(=O)NC)c(=N)oc2cc1O | 30.5%
31 | O=C(Nc1nc(-c2cccs2)c(-c2ccccc2)s1)c1ccco1 | 58.9% (active)
32 | Cc1cccc(N2CCN(C(=O)COc3cc(=O)n(C)c4ccccc34)CC2C)c1 (stereo not given) | -5.4%
33 | COc1ccc(C2=NOC(C(=O)NCc3ccc(F)cc3)C2)cc1OC (stereo not given) | 58.9% (active)
34 | CC(C)OC(=O)c1cc(=O)[nH]c2ccccc12 | 13.4%
35 | CC1(C)Cc2c(sc3c2c(=N)n(Cc2ccco2)c(=O)n3CC(=O)Nc2ccccc2)CO1 | 8.6%
36 | COc1ccc(N2C(=O)CC(Sc3nccc(C)n3)C2=O)cc1 (stereo not given) | 9.4%
37 | CCOC(=O)N1CCN(c2cc(NCCC(=O)O)c3c4c(onc24)-c2ccccc2C3=O)CC1 | 61.7% (active)
38 | Cc1ccc2c(c1)nnn2C1CCN(CC(=O)Nc2ccc3c(c2)OCCO3)CC1 | -7.5%
39 | C=CCn1c2ccccc2c2nnc(SCCCn3c(=O)[nH]c4ccccc43)nc21 | 68.6% (active)
40 | CCOC(=O)C1C(c2cccc(Cl)c2Cl)NC(=O)NC1(O)C(F)(F)F (stereo not given) | 10.1%
41 | CN(C)c1ccc(/C=[N+](\[O-])C2SC(=S)N(C)C2(C)C)cc1 (stereo not given) | -16.8%
42 | Cc1ccc(Nc2nc(CSc3nnnn3-c3ccccc3)cs2)cc1 | 39.8%
43 | O=S(=O)(Nc1nccs1)c1ccc2c(c1)OCCO2 | 5.1%
44 | CCC(C)C1C(C#N)=C(N)Oc2n[nH]c(C)c21 (stereo not given) | 7.5%
45 | COCc1cc(=O)[nH]c(Nc2nc3ccc(C)cc3o2)n1 | 50.7% (active)
46 | CCCCC(=O)Nc1ccc(C(=O)NCc2ccncc2)cc1 | -7.4%
47 | COC(=O)c1ccc(-c2ccco2)n1Cc1nc(-c2ccc(OC)c(OC)c2)oc1C | 74.4% (active)
48 | Cn1c(NCC(O)c2ccccc2)nc2c1c(=O)n(Cc1ccc(Cl)c(Cl)c1)c(=O)n2C (stereo not given) | 64.7% (active)
49 | CCNC(=O)CCC(=O)Nc1cc(Cl)ccc1C | -14.8%
50 | CCOc1ccc(-c2nnc3n2N=C(c2ccc(OC)cc2)CS3)cc1 | -5%
